Compound activity from PubChem BioAssay.
Compounds with a hit are over-represented: about 3.5% of the library has one in this group of screens.
BoNT-F LC inh – BoNT/F light chain protease inhibitors, primary screen, biochemical, flow cytometry, MLPCN library; Botulinum neurotoxin type F light chain protease (Clostridium botulinum); Multiplex microsphere protease cleavage assay; inhibition, % at 10 µM; 360,000 tested, 0.22% active; in the data active means inhibition above about 35%, passing the limit was not always enough; inconclusive means no clear call, values can overlap the other calls; further: plate controls were buffer without enzyme for full effect and enzyme alone for no effect
BoNT-A LC inh2 – BoNT/A light chain protease inhibitors, primary screen, biochemical, flow cytometry, MLPCN library | multiplex microsphere protease substrate cleavage | inhibition, % at 10 µM | 360,000 tested, 0.17% active; further: plate controls were buffer without enzyme for full effect and enzyme alone for no effect
Bead autofluor – compound fluorescence in toxin protease inhibitor counterscreen; compound autofluorescence counterscreen, microsphere flow cytometry; stronger effect = higher value; fluorescence intensity (concentration not given with the values); 360,000 tested, 3.1% active; in the data active means fluorescence intensity above about 16000; inconclusive means no clear call, values can overlap the other calls
Anthrax LF inh2 – Bacillus anthracis LF protease inhibitors, primary screen, biochemical, multiplex microsphere, MLPCN library; inhibition, % at 10 µM; 360,000 tested, 0.12% active; Lethal factor (Bacillus anthracis), P15917; multiplex microsphere protease cleavage assay; further: plate controls were buffer without enzyme for full effect and enzyme alone for no effect
Target sequence (P15917 whole entry, looked up): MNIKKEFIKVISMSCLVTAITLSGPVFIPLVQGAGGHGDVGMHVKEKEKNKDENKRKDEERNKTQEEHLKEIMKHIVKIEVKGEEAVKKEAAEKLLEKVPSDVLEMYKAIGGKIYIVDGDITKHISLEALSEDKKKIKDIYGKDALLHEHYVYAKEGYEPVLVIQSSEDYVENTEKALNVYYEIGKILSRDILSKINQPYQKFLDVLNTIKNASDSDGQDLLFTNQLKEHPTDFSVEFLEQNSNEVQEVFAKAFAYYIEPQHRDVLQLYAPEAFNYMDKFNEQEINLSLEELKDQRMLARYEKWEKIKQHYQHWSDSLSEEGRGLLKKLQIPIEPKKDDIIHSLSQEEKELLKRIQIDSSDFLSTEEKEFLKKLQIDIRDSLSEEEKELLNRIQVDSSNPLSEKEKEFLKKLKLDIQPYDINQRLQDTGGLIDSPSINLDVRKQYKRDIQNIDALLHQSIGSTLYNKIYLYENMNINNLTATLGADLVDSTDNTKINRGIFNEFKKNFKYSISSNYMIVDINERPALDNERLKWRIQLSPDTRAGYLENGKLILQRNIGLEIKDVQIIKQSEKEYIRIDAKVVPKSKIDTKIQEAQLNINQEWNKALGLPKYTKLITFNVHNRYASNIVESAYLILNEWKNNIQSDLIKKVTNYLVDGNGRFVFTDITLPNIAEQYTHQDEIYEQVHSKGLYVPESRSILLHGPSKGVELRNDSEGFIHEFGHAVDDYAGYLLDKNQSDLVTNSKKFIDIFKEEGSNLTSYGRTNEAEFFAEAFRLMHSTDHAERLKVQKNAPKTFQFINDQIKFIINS
The depositor's hits bear a star; ? = inconclusive. Unless noted, no stated cut-off is given here; in the data, active means inhibition above about 30%; inconclusive means no clear call, values can overlap the other calls; inactive means below that.

SMILES	BoNT-F LC inh	BoNT-A LC inh2	Bead autofluor	Anthrax LF inh2
COc1cc(NC(=S)NC(C)=O)ccc1NC(=O)C(C)C	-4	-3	16967*	-2
O=C(O)C1CCCN1C(=O)NC1CCCCC1 (configuration not stated)	6	-3	4394	-1
O=C(CNC(=O)Cc1ccccc1)NCC(=O)OCc1ccc(C(=O)c2ccccc2)cc1	-3	-1	16310*	-7
Cc1cccc(-n2nc3c(c2NC(=O)c2ccco2)CSC3)c1C	2	0	20718*	-3
CC1CCCCC12NC(=O)N(CC(=O)NCc1ccco1)C2=O (configuration not stated)	2	0	3615	-1
O=C(c1cnc2n(c1=O)CCS2)N1CCCc2ccccc21	4	3	22039*	1
O=C(CSCc1n[nH]c(=O)[nH]1)NCCOc1cccc(Oc2ccccc2)c1	-4	-1	19843*	1
COc1cccc(CN2CCSCC2)c1OC	11	2	3808	-21
O=C(NCc1n[nH]c(=S)n1-c1ccccc1)c1ccco1	10	9	19724*	-8
O=C1COc2ccccc2N1Cc1ccccc1Cl	4	-1	9192	-2
CCN1C(=O)/C(=C/N2CCc3ccccc3C2)SC1=S	?	-50	16177*	-5
COC(=O)C1=C(C)N=C2SCCC(=O)N2C1c1cccs1 (configuration not stated)	-5	0	3337	-5
CN1CCN(S(=O)(=O)Cc2ccc(Cl)cc2)CC1	36*	5	3510	?
Cc1ccc(C(=O)Nc2ccc(NC(=O)c3ccc(C)o3)cc2)o1	0	-3	2890	14
COc1ccccc1C(C(=O)NCc1ccccc1)N(C(=O)c1csnn1)C1CC1 (configuration not stated)	-31	1	4219	4
CCOc1ccccc1OCc1nn2c(COc3ccccc3)nnc2s1	0	1	16185*	-1
O=C(Nc1ccc2c(c1)OCO2)C1CCCN(c2nc3ccccc3s2)C1 (configuration not stated)	14	13	18282*	-3
CC1(C)C/C(=N\O)c2cc3c(nc2C1)CCCC3	-6	-3	23918*	-1
COc1ccc(NC(=O)c2ccccc2O)c(OC)c1	5	5	18765*	-10
COCCNC(=O)COc1cc(=O)n(C)c2ccccc12	-4	0	16570*	-1
Cc1ccc(NCN2C(=O)C3CC=C(Cl)CC3C2=O)cc1 (configuration not stated)	-3	0	2906	-1
NC(=O)CSc1nnc(-c2ccc(S(=O)(=O)N3CCCC3)cc2)n1CC1CCCO1 (configuration not stated)	2	0	10194	-1
COc1ccc(-c2nnc(SCC(N)=O)n2N)cc1	5	2	10349	4
CN=C1SC(CC(=O)Nc2cccc(C(F)(F)F)c2)C(=O)N1C (configuration not stated)	-5	-1	16700*	-1
Cc1ccc(S(=O)(=O)c2nc(C(C)(C)C)oc2N2CCOCC2)cc1	-2	0	16379*	1
SMILES	BoNT-F LC inh	BoNT-A LC inh2	Bead autofluor	Anthrax LF inh2
CN(Cc1ccccc1)C(=O)COC(=O)c1cc2ccccc2oc1=O	-8	1	?	-4
COc1ccc(CN(C(=O)c2snc(C(N)=O)c2N)C(C(=O)NC(C)(C)C)c2ccco2)cc1 (configuration not stated)	-4	-3	21460*	0
COc1ccc(NC(=O)CN(C)C(=O)c2cccc(S(=O)(=O)Nc3ccc(F)cc3)c2)cc1	-1	-1	6766	3
Cc1ccccc1NC(=O)c1cccc(N2C(=O)C3C4CCC(C4)C3C2=O)c1 (configuration not stated)	-5	?	23697*	-1
COc1ccc2nc(C)cc(SCC(=O)Nc3c(C)cccc3C)c2c1	-6	0	2077	-1
O=S(=O)(NC1CCCCC1N1CCC(O)CC1)c1ccccc1 (configuration not stated)	6	-4	8668	12
Cn1nnnc1SCC(=O)c1ccc(Br)s1	-2	0	3079	-4
Cc1nnc(SCC(=O)NC23CC4CC(CC(C4)C2)C3)n(N)c1=O	-2	0	4480	2
CCCc1nc2scc(-c3ccccc3)c2c(=O)n1N	0	-2	23965*	-1
CCCCn1c(N)c(N(Cc2ccccc2OC)C(=O)CCC(C)C)c(=O)[nH]c1=O	2	0	6301	-3
Cc1ccc(NC(=O)Cn2cccc2)c(C)c1	-6	-1	4255	-2
O=C(CSc1nnc(-c2ccc(S(=O)(=O)N3CCCC3)cc2)o1)NCC1CCCO1 (configuration not stated)	-3	-1	3735	-6
COCCn1c(SCc2nc3ccccc3c(=O)[nH]2)nnc1-c1ccncc1	-2	?	16786*	-2
O=C1OC=NC1=Cc1ccccc1	-2	0	3649	-2
